Source: PubChem BioAssay (National Center for Advancing Translational Sciences (NCATS))
This is a sample that favours compounds with a hit; in the whole collection about 6.2% have one here.
ATXN2 expr inh = inhibitors of ATXN2 expression | HEK-293 ATXN2-luciferase reporter, luminescence, 24 h | Potency, µM (highest dose often 57 µM), usual class: inhibitors | 360,000 compounds, 0.72% hits | AID 1745845; also: nearly all actives have a fitted effect of over 55% in size
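ATXN2-luciferase reporter cells (luciferase flanked by upstream and downstream ATXN2 gene portions) were treated 24 h at 37 °C with compounds at up to 57 uM. SteadyGlo luminescence gave expression; GF-AFC fluorescence gave viability.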
HT1080-NT tox = kills 2HG-producing HT-1080-NT fibrosarcoma cells | HT-1080-NT fibrosarcoma viability, CellTiter-Glo ATP luminescence, 48 h | Potency, µM (top dose mostly 46.1 µM), most hits filed as cytotoxic | 360,000 compounds, 1.6% hits;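 also: NT is the 2HG producing partner of a matched IDH1 knockdown line; nearly all actives have a fitted effect of over 55% in size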
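Viability of the 2HG-overproducing fibrosarcoma line after 48 hours of compound exposure at 37 degrees C was determined by luminescence with CellTiter-Glo, and concentration-effect curves were then fitted and categorized.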
KB-3-1 tox = KB-3-1 parental cell cytotoxicity; Potency, µM (titrated, usually from 46.1 µM), actives largely listed as cytotoxic; 400,000 compounds, 1.4% hits; AID 1347075; KB-3-1 viability, CellTiter-Glo ATP luminescence, 72 h; also: nearly all actives have a fitted effect of over 60% in size
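Viability of parental KB-3-1 cells, measured by CellTiter-Glo luminescence, followed a 72 h incubation at 37 °C with pinned compounds in phenol-red-free DMEM containing 10% FBS.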
HT1080 IDH1KD tx = HT-1080 IDH1 knockdown cell toxicity (counter line); HT-1080 IDH1 knockdown viability, ATP luminescence, 48 h; Potency, µM (series often up to 46.1 µM), actives largely listed as cytotoxic; 360,000 compounds, 2% hits
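After a 2 h attachment period, IDH1KD HT-1080 cells took pin-transferred compound for 48 h at 37 °C; ATP-based luminescence after 10 min room-temperature reagent incubation reported viability.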
KB-V1 MDR tox = kills drug-selected multidrug resistant KB-V1 cells. 400,000 compounds, 3.4% hits. KB-V1 MDR cells viability, CellTiter-Glo, 72 h. Potency, µM (series often up to 46.1 µM), actives largely listed as cytotoxic. AID 1347076; also: nearly all actives have a fitted effect of over 60% in size
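In this primary screen, KB-V1 cells overexpressing P-gp are incubated with library compounds (lowest to highest concentration) for 72 h at 37 degrees C before a luminescent ATP viability read.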
S2 tox = cell viability loss in ATXN counter-screen; S2 cells (HEK-293 line with an ATXN2-luciferase reporter) viability, CellTiter-Fluor protease fluorescence, 24 h; 400,000 compounds, 0.49% hits; AID 651635; Potency, µM (highest dose often 56.7 µM), most hits filed as cytotoxic; also: nearly all actives have a fitted effect of over 40% in size
Numbers stand for hits; . = inactive; ? = inconclusive; / = not tested or not shown; ! = not confirmed by another sample; [ ] = another dose, or the depositor's remark. Calls follow the shape of the dose curve; as a rule, active = well fitted curve in the direction sought with a large enough effect; inconclusive = small, poorly fitted or top-dose-only effect, or another doubt; inactive = no such curve, though single readings can be large; an effect the other way counts as inactive or inconclusive.

SMILES | ATXN2 expr inh | HT1080-NT tox | KB-3-1 tox | HT1080 IDH1KD tx | KB-V1 MDR tox | S2 tox
COc1ccccc1Cn1c(C)c(C(=O)NCc2ccc(C#N)cc2)sc1=O | . | . | . | . | 16.4µM | .
O=C(/C=C/c1ccccc1)c1ccccc1 | . | 16.4µM | . | 20.6µM | ? | .
CC(C)(C)C(=O)Cn1ncc(Cl)c(Cl)c1=O | / | 13µM | . | ? | ? | 7.9µM
COC(=O)/C(=N/Nc1ccccc1)N1CCCc2ccccc21 | . | . | ? | . | 20.6µM | .
CCOc1ccc(S(=O)(=O)N2CCCCC2)cc1NC(=O)Cc1cccs1 | . | . | . | . | 23µM | .
CC1(C(=O)NCc2ccccc2Br)CCN1Cc1ccc(-c2ccccc2)o1 (centres undefined) | . | ? | 5.2µM | ? | 21µM | .
Cc1ccc(S(=O)(=O)CC2CSc3nc4ccccc4n32)cc1 (centres undefined) | . | . | 0.73µM | ? | 0.52µM | .
O=C(Nc1ccc2oc(-c3ccc4ccccc4c3)nc2c1)c1ccc2c(c1)OCCO2 | ? | ? | . | ? | 2.6µM | ?
COC(=O)[C@@H]1CCCN1S(=O)(=O)Cc1ccccc1 | / | / | . | / | . | /
N=c1c2c(-c3ccccc3)c(-c3ccccc3)n(Cc3ccccc3)c2ncn1CCO | ? | . | . | ? | 18µM | 8.9µM
CC(=NNc1nc2ccccc2o1)c1cc2ccccc2cn1 | ? | ? | ? | ? | ? | .
Cc1ccccc1C1C=C(c2ccc(Cl)cc2)Nc2nnnn21 (centres undefined) | . | / | . | / | . | .
COc1ccc(Cl)cc1NC(=O)c1cc2ccc3ccc(C)[nH]c3c2n1 | . | / | . | / | ? | .
COc1ccc(NC(=O)CSc2nnc(-c3ccccn3)n2-c2ccccc2)cc1OC | . | . | . | . | 15µM | .
COc1cc2c(cc1OC)C(c1cccs1)N(C(=O)c1cccnc1)CC2 (centres undefined) | . | . | 5.8µM | ? | ? | ?
CC(C)(Oc1ccc(Br)cc1)C(=O)N1CCc2ccccc21 | . | . | . | . | 21µM | .
CCOC(=O)c1[nH]c(C)c(C(=O)Nc2ccc(F)cc2)c1C | . | . | . | . | . | .
CC1(CCc2ccccc2)NC(=S)N(c2ccccc2)N1 (centres undefined) | . | ? | . | ? | . | .
COc1ccc([C@@]23Oc4cc(OC)cc(OC)c4[C@]2(O)[C@H](O)[C@H](C(=O)N(C)C)[C@H]3c2ccccc2)cc1 | . | ? | ? | 0.16µM | ? | ?
Cc1cc(C)cc(C(=O)OCC(=O)Nc2cccc(S(=O)(=O)NC3=NCCCCC3)c2)c1 | . | . | ? | . | 16µM | .
O=C(Nc1cccnc1)c1ccc(-c2ccccc2)cc1 | / | . | . | . | . | .
COc1ccc(OC)c(NC(=O)CSC2=Nc3ccccc3C3=NC(CCC(=O)NCc4ccccc4)C(=O)N23)c1 (centres undefined) | . | / | . | / | . | .
N#C/C(=C/c1ccc(N2CCCCCC2)o1)c1ccc(F)cc1 | ? | ? | ? | 9.2µM | ? | ?
COc1ccc2oc(=Nc3cc(F)ccc3F)c(C(N)=O)cc2c1 | . | ? | 7.3µM | ? | ? | .
COc1cccc(N/C(SCc2ccccc2C)=C(/C#N)C(=O)NCc2cccs2)c1 | . | . | . | . | 5.2µM | .
SMILES | ATXN2 expr inh | HT1080-NT tox | KB-3-1 tox | HT1080 IDH1KD tx | KB-V1 MDR tox | S2 tox
c1ccc(Nc2nc(Nc3ccccc3)nc(N3CCNCC3)n2)cc1 | ? | 23µM | . | ? | ? | .
COC(=O)CN(c1cc(Cl)ccc1OC)S(=O)(=O)c1ccc(OC)c(OC)c1 | . | . | . | . | 2.31µM | .
O=C(Nc1ccc(F)cc1)Nc1nnc(COc2ccccc2F)s1 | / | ? | . | 14.6µM | ? | .
O=C(N/N=C/C(Br)=C/c1ccccc1)c1ccncc1 | / | . | . | ? | . | /
Cc1ccc(Cn2cc(CN3CC(N4CCN(Cc5ccccc5F)CC4)CS3(=O)=O)nn2)cc1 (centres undefined) | . | . | ? | . | 10µM | .
Cc1ccc(NC2=Nc3ccccc3N3C2=Nc2c(c(C)nn2-c2ccccc2)C3c2ccc(O)c(O)c2)cc1 (centres undefined) | ? | 23µM | ? | ? | ? | .
CN(C)c1ccc(C2NC(=O)c3ccccc3N2)cc1 (centres undefined) | . | . | ? | . | 13µM | .
C(/Oc1ccccc1)=C1\Nn2c(nnc2-c2cc(-c3ccccc3)n[nH]2)S1 | / | / | ? | / | . | /
Cc1cccc(C(=O)N2CCNC(=O)C2CC(=O)Nc2ccc(F)cc2)c1 (centres undefined) | . | / | . | / | . | .
CCn1c2ccccc2c2nnc(SCCCn3c(=O)[nH]c4ccccc43)nc21 | ? | . | . | . | ? | 20µM
COc1ccc(S(=O)(=O)N(C(C)=O)c2ccc(OC(C)=O)c3ccccc23)cc1[N+](=O)[O-] | / | 20.6µM | ? | ? | ? | ?
COC(=O)c1c(C)[nH]c(C(=O)CN2C(=O)C3CC=CCC3C2=O)c1C (centres undefined) | . | . | . | . | 21µM | .
O=c1[nH]cnc2c1sc1nc3c(c(-c4ccc(Cl)cc4)c12)CCC3 | . | . | . | . | ? | .
Cc1ccc(S(=O)(=O)N2CCCCC2c2cccnc2)c(C)c1C (centres undefined) | / | . | ? | . | 16µM | ?
COc1ccc2c(c1)[nH]c1c(=O)n(Cc3ccccn3)cnc12 | . | . | . | . | . | .
CCc1c(C)sc2c1CCN(C(=O)Nc1cc(C)ccc1C)C2c1ccc(OC)cc1 (centres undefined) | . | / | . | / | . | ?
COCCN1CCC(CNCc2cn[nH]c2-c2ccc(C)c(C)c2)C1 (centres undefined) | . | . | . | . | ? | .
Cc1ccc(C)c(NC(=O)c2cc(S(=O)(=O)NCCc3ccccc3)ccc2F)c1 | ? | / | . | / | ? | ?
O=[N+]([O-])c1cc(F)c2cccnc2c1O | / | . | ? | ? | . | ?
CC1CN(c2nc3c(c(=O)n(Cc4ccc(Cl)c(Cl)c4)c(=O)n3C)n2C)CC(C)O1 (centres undefined) | . | . | ? | . | 5.17µM | .
O=C(N/N=C/c1cc(Cl)ccc1O)c1ccc(Br)cc1 | 4.47µM | 9.2µM | ? | 5.8µM | ? | .
COC(=O)/C=C/c1ccc2c(c1)S(=O)(=O)N(C1CCCC1)[C@H]2CC(=O)OC | / | / | . | / | ? | /
COCCN1Cc2cccc(C(=O)NCc3ccc4c(c3)OCO4)c2C1=O | . | . | . | . | 4.11µM | .
NCC(=O)c1c[nH]c2ccccc12 | / | / | . | / | . | /
CCC(=O)N1CCc2cc(Br)cc(S(=O)(=O)N3CCCC(C(=O)Nc4ccc(C(C)C)cc4)C3)c21 (centres undefined) | . | / | . | / | . | .
O=C(O)CCSCCC(=O)O | . | . | . | . | . | .
CCN(CC)c1ccc(NC(=O)c2cc(C)nc3c2c(C)nn3-c2ccc(C)cc2)c(C)c1 | . | / | . | / | . | .
CCc1nc2c(OCc3ccc(Cl)cc3)cccn2c1N(C=O)Cc1ccccc1 | ? | 23µM | ? | ? | . | ?
